# Screens from PubChem BioAssay.
# LMNA splice mod – qHTS Assay for Modulators of Lamin A Splicing; HeLa LMNA splicing GFP/RFP minigene ratio, 48 h; Potency, µM (doses to about 46.1 µM), actives largely listed as inhibitors; 0.01% of 200,000 active; AID 1487, 2009; active = well fitted inhibition curve with a large enough effect in the signal ratio, with a control signal flat, not every such curve was filed as active; inconclusive = small, poorly fitted or top-dose-only effect, or effect the other way, or a change in a side signal; the % refers to the signal ratio
#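 Read-out is the ratio of GFP to DsRed2 object intensity, acquired by 488 nm laser-scanning cytometry on HeLa lamin A-EGFP minigene reporter cells. Compound incubation 48 hrs at 37 °C in Opti-MEM with 2% FBS; DMSO 0.5% final.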
# ALDH1A1 block – qHTS Assay for Inhibitors of Aldehyde Dehydrogenase 1 (ALDH1A1); Potency, µM (doses to about 75.3 µM), actives largely listed as inhibitors; 7.3% of 220,000 active; Purified ALDH1A1, NADH fluorescence, propionaldehyde substrate; AID 1030, 2008; Aldehyde dehydrogenase 1A1 (Homo sapiens), P00352
# Target sequence (P00352 whole entry, looked up): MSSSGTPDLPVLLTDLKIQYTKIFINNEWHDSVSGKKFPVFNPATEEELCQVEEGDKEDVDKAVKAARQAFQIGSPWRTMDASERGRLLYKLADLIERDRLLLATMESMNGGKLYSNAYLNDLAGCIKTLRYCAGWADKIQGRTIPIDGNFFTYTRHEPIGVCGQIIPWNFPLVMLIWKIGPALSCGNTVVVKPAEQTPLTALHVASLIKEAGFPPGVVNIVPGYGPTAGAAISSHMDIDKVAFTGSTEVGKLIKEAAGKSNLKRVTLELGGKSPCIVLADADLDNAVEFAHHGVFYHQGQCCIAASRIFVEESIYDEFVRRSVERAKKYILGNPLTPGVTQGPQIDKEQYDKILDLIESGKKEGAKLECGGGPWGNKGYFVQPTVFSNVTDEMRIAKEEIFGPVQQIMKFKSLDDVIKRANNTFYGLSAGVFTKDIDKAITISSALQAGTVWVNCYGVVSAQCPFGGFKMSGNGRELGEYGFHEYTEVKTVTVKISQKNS
# KDM4E inh – qHTS Assay for Inhibitors of Human Jumonji Domain Containing 2E (JMJD2E); 1.6% of 230,000 active; Lysine-specific demethylase 4E (Homo sapiens), B2RXH2; JMJD2E catalytic domain, FDH-coupled NADH fluorescence (FDH is formaldehyde dehydrogenase); Potency, µM (series often up to 57.1 µM), most hits filed as inhibitors; note: nearly all actives have a fitted effect of over 50% in size
# HttQ103 aggreg – qHTS Multiplex Assay to Identify Dual Action Probes in a Cell Model of Huntington: Aggregate Formation (GFP) | PC12 HttQ103-GFP aggregates, Acumen cytometry, 40 h | Potency, µM (highest dose often 46.1 µM), most hits filed as inhibitors | 1.1% of 220,000 active; active = well fitted curve in the direction sought with a large enough effect; inconclusive = small, poorly fitted or top-dose-only effect, or another doubt; inactive = no such curve, though single readings can be large; an effect the other way counts as inactive or inconclusive; note: nearly all actives have a fitted effect of over 60% in size
#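 Aggregate formation scored by laser-scanning cytometer (488 excitation, 500–530 emission) in lysed PC12 cells expressing Q103-GFP after 100 nM tebufenozide induction; library tested in dose series, with ATPLite reagent added in the multiplex.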
# HTT cytoprotect – qHTS Multiplex Assay to Identify Dual Action Probes in a Cell Model of Huntington: Cytoprotection (ATP); PC12 HTT-Q103 induced, cytoprotection, ATP luminescence, 40 h; Potency, µM (titrated, usually from 56.4 µM), usual class: activators; 0.14% of 230,000 active; AID 1471, 2008; active = well fitted curve in the direction sought with a large enough effect; inconclusive = small, poorly fitted or top-dose-only effect, or another doubt; inactive = no such curve, though single readings can be large; an effect the other way counts as inactive or inconclusive; note: nearly all actives have a fitted effect of over 45% in size
#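 Readout: ATPlite luminescence (ATP level). Model: stable PC12, inducible Htt exon1 Q103-GFP. Inducer: tebufenozide, 100 nM final. Compounds: dose series. No G418 in medium.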
# HPGD inh – qHTS Assay for Inhibitors of HPGD (15-Hydroxyprostaglandin Dehydrogenase) | Potency, µM, hits mostly inhibitors | 4.3% of 150,000 active | purified HPGD, NADH fluorescence kinetic, PGE2 substrate | 15-hydroxyprostaglandin dehydrogenase [NAD(+)] (Homo sapiens), P15428
# Target sequence (P15428 whole entry, looked up): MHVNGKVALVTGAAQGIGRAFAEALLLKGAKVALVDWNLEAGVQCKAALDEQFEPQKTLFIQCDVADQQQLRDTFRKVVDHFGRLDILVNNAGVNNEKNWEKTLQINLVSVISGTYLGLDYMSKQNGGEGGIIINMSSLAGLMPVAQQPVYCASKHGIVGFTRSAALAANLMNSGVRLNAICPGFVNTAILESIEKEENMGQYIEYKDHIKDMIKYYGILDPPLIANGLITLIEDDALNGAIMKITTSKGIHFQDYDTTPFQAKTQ
#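 NADH formation kinetics: reaction with 30 uM PGE2 and 1 mM NAD+ (final), 20 nM enzyme, Tris-HCl pH 8 with Tween 20, after 15 min compound preincubation at room temperature. Fluorescence change, last versus first of five reads.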
# A number is an active result; – = inactive; ? = inconclusive; · = no result shown; [ ] = remark or other dose. This is a sample that favours compounds with a hit; in the whole collection about 9.2% have one here. Unless noted, calls come from the whole dose curve; as a rule, active = well fitted inhibition curve with a large enough effect (not every such curve was filed as active); inconclusive = small, poorly fitted or top-dose-only effect, or another doubt; inactive = no such curve, though single readings can be large or run the other way.
SMILES,LMNA splice mod,ALDH1A1 block,KDM4E inh,HttQ103 aggreg,HTT cytoprotect,HPGD inh
Cn1ccnc1SCC(=O)Nc1ccc2c(c1)OCO2,–,14µM,–,–,–,·
CSc1ccccc1NC(=O)Cn1c(-c2cscn2)nc2ccccc21,–,–,–,–,–[10 µM],–
COC(=O)c1[nH]c(=O)c2ccccc2c1O,–,?,?,?,·,–
CCN(Cc1ccccc1)C(=O)CSc1nc(C)cc(C)c1C#N,–,–,–,–,–[10 µM],–
COc1ccc(C/C(C)=N/NC(=S)Nc2ccc(Cl)cc2)cc1,·,·,–,–[9.22 µM],–[10 µM],·
Cc1cccc(N(C)S(=O)(=O)c2ccc3[nH]c(=O)c(=O)[nH]c3c2)c1,–,?,–,–,–,14.1µM
Cc1ccc(S(=O)(=O)N2CCCc3cc(NC(=O)c4ccc(Cl)cc4)ccc32)cc1,–,·,·,·,·,·
CCNc1nc(N)nc(Oc2ccc(OCc3ccccc3)nn2)n1,–,–,–,–,–,–
O=C(CSc1nc2ccccc2n1S(=O)(=O)c1ccccc1)N1CCCCC1,–,–,–,–,–,1.8µM
O=C(O)c1cc(=O)c2c3nc4ccccc4oc-3cc(=O)c2[nH]1,·,·,·,–,–,·
CCOC(=O)c1c(C)c(C(=O)N2CCN(c3ccccc3)CC2)c(C)n1C,·,–,–,–,–,·
Cc1nn(C)cc1/C=N/NC(=S)Nc1ccccc1,–,25µM,?,–,–,28µM
CS(=O)(=O)N1CCC[C@@]2(CCN(C(=O)Nc3ccccc3)C2)C1,·,–,·,·,–,–
COc1cccc(Cn2c(=O)c(-c3cccs3)nc3cnc(Nc4cccc(OC)c4)nc32)c1,·,–,·,·,–,–
CCN1C(=O)[C@H]2[C@H]3[C@H](O)[C@H](O)C/C(=N/OC[C@@H](O)COCc4ccco4)[C@H]3CC[C@@H]2C1=O,·,–[13.5 µM],·,·,–[10 µM],·
COc1cccc(/C=N/N2C(=O)CSC2=S)c1O,?,7.1µM,–,–,·,25µM
CC(C)COc1ncnc2c1sc1nc3c(cc12)COC(C)(C)C3,·,·,–,–[9.22 µM],–[10 µM],·
O=S(=O)(NC1CC2CCC1C2)c1ccc2c(c1)OCCO2 (stereo not given),?,?,–,–,–,–
CCCSCCCNC(=O)Cn1c(-c2cccs2)cc2ccccc21,–,·,·,·,·,·
CCn1cc2c(n1)-c1c(oc(C(=O)Nc3ccc(Br)cc3F)c1C)CC2,–,·,·,·,·,·
Cc1ccc2c(c1)Oc1ccc(NC(=O)CCl)cc1C(=O)N2,·,11µM,–,25µM,–[10 µM],·
O=C(Cn1nc(-c2cccc([N+](=O)[O-])c2)c2ccccc2c1=O)Nc1cccnc1,–,–,–,–,–,–
COc1ccccc1-c1nnc2n1N=C(C)CS2,–,–,–,–,–,–
C/C(=N\Nc1nc(C)cc(C)n1)c1ccc(N2CCOCC2)cc1,–,–,–,11µM,–[10 µM],·
COc1ccc(CCNC(=O)c2cnn(-c3ccc(F)cc3)c2C2CCN(C(=O)OC(C)(C)C)CC2)cc1OC,–,·,·,·,·,·
SMILES,LMNA splice mod,ALDH1A1 block,KDM4E inh,HttQ103 aggreg,HTT cytoprotect,HPGD inh
C[C@](N)(C(=O)O)c1ccc(-c2nn[nH]n2)cc1,·,15.8µM,–,·,–,–
Cc1csc(=Nc2c(C)n(C)n(-c3ccccc3)c2=O)n1Cc1ccccc1,?,–,–,–[9.22 µM],–,–
CCOc1ccc(-c2nn(-c3ccccc3)cc2/C=C2\SC(N)=NC2=O)cc1C,–,–,?,–,–,15.8µM
COc1cccc(CN(C)C(=O)c2ccc(S(=O)(=O)N3CCCC3)cc2)c1OC,?,11.2µM,–,–,–[10 µM],–
COc1ccc(OC)c(NS(=O)(=O)c2ccc(SC)cc2)c1,?,18µM,–,–,–[10 µM],–
C=CCn1c(N)c(C(=O)Nc2ccccc2OC)sc1=S,–,22.4µM,–,–,–,·
CCOc1ccc2ccccc2c1/C=N/n1cncn1,–,?,–,–,–,32µM
Cc1ccc(-n2c(C)cc(/C=c3/sc4nc5ccccc5n4c3=O)c2C)cc1,–,?,–,–,–,–
CCn1c(SCC(=O)Nc2ccc3c(c2)oc2ccccc23)nnc1-c1ccc(N)cc1,?,25µM,–,–,–,?
Cc1cccc(OCC(=O)Nc2ccc3nc(SCc4ccccc4)sc3c2)c1,–,·,·,·,·,·
COC(=O)c1ccccc1NC(=O)C(C)Oc1ccccc1 (stereo not given),–,–,–,–,–[10 µM],–
CCOC(=O)c1ccc(NC(=O)CCSCCc2ccccn2)cc1,·,–,?,–,–,·
CCCCn1c(SCc2ccc(Cl)cc2)nc2c1c(=O)[nH]c(=O)n2C,–,28µM,–,–,–[10 µM],?
CC1CCN(CCC(=O)N2CCCc3c2c(=O)oc2ccc(O)cc32)CC1,?,2.24µM,–,–,?,–
O=C(NCc1ccco1)C1CCCN(S(=O)(=O)c2cccc3cccnc23)C1 (stereo not given),–,25µM,–,–,–,–
OC(c1ccc(OCc2ccccc2)cc1)c1nnc(-c2ccccc2)o1 (stereo not given),?,–,–,?,–,20µM
COc1ccccc1S(=O)(=O)c1ccccc1[N+](=O)[O-],?,–,–,–,·,–
CCOC(=O)c1ccc(NC(=O)c2ccccc2C)cc1,–,?,–,–,·,–
CO[C@H]1COC(=O)C/C=C\[C@@H](C)[C@H](OC)COC(=O)CCC[C@@H]1C,·,–[13.5 µM],·,·,–[10 µM],·
Cc1ccccc1CN1C2=NCCN2C(=O)C2=C1CCN(Cc1ccccc1)C2,·,–[13.5 µM],·,·,–[10 µM],–
Nc1cc(-c2ccco2)no1,–,4.5µM,?,–,–[10 µM],–
O=C(NCc1ccc2c(c1)CCO2)Nc1cccc(C(F)(F)F)c1,·,–,–,–[9.22 µM],–[10 µM],·
CCc1ccccc1NS(=O)(=O)c1ccc2[nH]cc(C(=O)NC3CCCC3)c(=O)c2c1,?,20µM,–,–,·,–
CC1(C)C(=O)Nc2ccccc2N1C(=O)Cn1ncc(Cl)c(Cl)c1=O,·,1.1µM,–,–[9.22 µM],–[10 µM],·
CCOC(=O)c1ccc(NC(=O)CSC2=NC(=O)C(CC)C(=O)N2)cc1 (stereo not given),–,–,–,–,–[1.9 µM],–
CCN(CC)c1ccc(NC(=O)CN2C(=O)c3cccnc3Sc3ccccc32)c(C)c1,–,·,·,·,·,·
O=C(Nc1nnc(-c2cccnc2)o1)c1cccc(Cl)c1,?,–,?,–,–,·
